Consider 27 molecules from PubChem BioAssay (NCI).

Compounds without any hit were thinned out: in the full panel of roughly 83,000, 20% have a hit.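 Assay: single dose, 48 h. Readout: percent growth (0 = no net growth; negative = cell death). Active: <10.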 A number with no mark means an inactive call. Activity calls are given as the source filed them.

Common to all, as to test: NCI-60 one-dose screen, 48 h (100 = growth as untreated, 0 = no growth, -100 = all killed)
Common to all, as to conditions: 10 µM unless noted

The subject of assay [1] is T-47D breast.
Assay [2] relates to BT-549 breast.
Assay [3] deals with MDA-MB-435 melanoma.
Assay [4] has as its system SW-620 colon.
In assay [5] the test system is MCF7 breast.
Assay [6] relates to HCT-116 colon.
Assay [7] relates to HCC-2998 colon.
The subject of assay [8] is KM12 colon.

Regarding `CCn1c(Cc2ccccc2Nc2c(Cl)cccc2Cl)nnc1SCC(=O)Nc1ccccc1C(F)(F)F`, the growth in assay [1] was 47.6%; in assay [2] it was 94.4%; in assay [3], 99.5%; in assay [4] it was 99.3%; in assay [5] it was 86.3%; in assay [6] it was 77.8%. Further, the growth is 99.9% in assay [7] and 97.6% in assay [8].

As for `CC(CN1CCN(CC(C)Nc2ccnc3cc(Cl)ccc23)CC1)Nc1ccnc2cc(Cl)ccc12` (stereo unspecified), the growth in assay [1] was -21.3% (active); in assay [2] it was 10.8%; in assay [3], -45.4% (active); in assay [4], 5.03% (active); in assay [5], 10.6%; in assay [6] it was -83.2% (active). For the same molecule, the growth in assay [7] was -5.03% (active); in assay [8], 19.8%.

`CCNC(=O)c1ccc2c(c1)nc(-c1ccc(Cl)cc1)n2-c1cc(C(C)(C)C)[nH]n1`: the growth in assay [1] was 51.7%; in assay [2], 41.8%; in assay [3], -20.6% (active); in assay [4] it was 42.7%; in assay [5], 14.7%; in assay [6], 15.3%. Further, the values for the growth in assay [7] and in assay [8] were 63.4% and 38.9%, respectively.

Take `COc1cc(/C=C2\CN(C(=O)OC(C)(C)C)C/C(=C\c3ccc(O)c(OC)c3)C2=O)ccc1O`: the growth was 92.1% in assay [1]; 85.4% in assay [2]; 99.4% in assay [3]; 99.9% in assay [4]; 85.9% in assay [5]; 68.6% in assay [6]. The growth in assay [7] is 106%; in assay [8] it was 99.1%.

Take `NS(=O)(=O)c1ccc(CCn2c(SCC(=O)N/N=C/c3cccnc3)nc3ccccc3c2=O)cc1`: the growth in assay [1] was 65.9%; in assay [2], 79%; in assay [3], 93.7%; in assay [4] it was 96.7%; in assay [5] it was 79.6%; in assay [6], 77.3%. The growth in assay [7] is 111%; in assay [8] it was 81.8%.

`COc1cnc2c(c1)C(=O)c1c-2n(CCCN2CCNCC2)c(=O)c2cc(Cl)ccc12`: the growth was 58.8% in assay [1]; 45.7% in assay [2]; 0.312% (active) in assay [3]; -84.5% (active) in assay [4]; -74.9% (active) in assay [5]; -100% (active) in assay [6]. For the same molecule, the values for the growth in assay [7] and in assay [8] were 54.4% and 11.8%, respectively.

For the molecule `CS(=O)(=O)c1ccc(C(=O)N/N=C/c2ccc3c(c2)OCO3)cc1`, the growth in assay [1] was 97.3%; in assay [2], 109%; in assay [3], 102%; in assay [4] it was 105%; in assay [5], 95%; in assay [6], 98.1%. For the same molecule, the growth in assay [7] was 93%; in assay [8], 95.9%.

For the molecule `Nc1c(Br)cc2c(c1Br)Cc1cc(Cl)ccc1-2`, the growth is 66% in assay [1]; 128% in assay [2]; 102% in assay [3]; 98.2% in assay [4]; 80.6% in assay [5]; 97.1% in assay [6]. Moreover, the growth in assay [7] was 102%; in assay [8], 98.7%.

As to `CCCCCCCCCCCCNC(=O)N[C@H](C(=O)N[C@H]1/C=C/CCNC(=O)/C=C/[C@H](C)NC1=O)C(C)C`, the growth is -41.9% (active) in assay [1]; -87.2% (active) in assay [2]; -40.1% (active) in assay [3]; -22.3% (active) in assay [4]; 14.1% in assay [5]; -85.2% (active) in assay [6]. Further, the growth in assay [7] was -95.8% (active); in assay [8], -62.4% (active).

For the molecule `COC(=O)c1ccc2c(c1)nc(-c1ccc(Cl)cc1)n2-c1cc(C(C)(C)C)[nH]n1`, the growth in assay [1] is 76.9%; in assay [2], 43.9%; in assay [3], -12.3% (active); in assay [4], 49.1%; in assay [5], 25.1%; in assay [6], 28.5%. In addition, the growth in assay [7] is 68.1%; in assay [8], 34.6%.

`NC(N)=N/N=C/c1cccc(Cl)c1Cl`: the growth in assay [1] was 81.5%; in assay [2], 65.9%; in assay [3], 4.26% (active); in assay [4], -4.72% (active); in assay [5] it was 17.6%; in assay [6] it was 67.9%. Moreover, the values for the growth in assay [7] and in assay [8] were 7.38% (active) and 10.5%, respectively.

Consider `CNC(=O)OC1C(O[C@H]2C[C@H]3[C@@H]4CC=C5C[C@@H](O)CC[C@]5(C)[C@H]4CC[C@]3(C)[C@H]2[C@H](C)C(=O)CCC(C)C)OCC(O)C1OC1OCC(O)C(O)C1OC(=O)c1ccc(OC)cc1` (stereo partly specified), for which the growth in assay [1] was 10.2%; in assay [2] it was 18.3%; in assay [3], -25.7% (active); in assay [4] it was -37.2% (active); in assay [5], 3.66% (active); in assay [6], 8.61% (active). For the same molecule, the growth in assay [7] is 67.3%; in assay [8], 36.5%.

`O=c1c2cc(Cl)ccc2oc2ccc(OCCCCCN3CCCCC3)cc12`: the growth was 60.1% in assay [1]; 64.6% in assay [2]; -24% (active) in assay [3]; 33.7% in assay [4]; 56.5% in assay [5]; 11.5% in assay [6]. Moreover, the growth in assay [7] was 74.7%; in assay [8], 65%.

As for `Clc1ccc(Cl)c(N=Cc2ccc3c(c2)OCO3)c1`, the growth in assay [1] is 101%; in assay [2] it was 96.2%; in assay [3] it was 106%; in assay [4], 107%; in assay [5] it was 108%; in assay [6], 104%. Further, the results for the growth in assay [7] and in assay [8] were 98.5% and 106%, respectively.

For the molecule `CC1CCN(CCCCCOc2ccc3oc4ccc(Cl)cc4c(=O)c3c2)CC1`, the growth in assay [1] is 63.4%; in assay [2], 76.2%; in assay [3], 21.4%; in assay [4], 46.7%; in assay [5] it was 59.8%; in assay [6], 23.9%. Also, the growth in assay [7] is 78.4%; in assay [8], 62.3%.

With `COc1ccc(Nc2nc(N)nc3c(=O)[nH]ccc23)cc1`, the growth in assay [1] was 96.6%; in assay [2], 102%; in assay [3], 113%; in assay [4] it was 99.5%; in assay [5], 79.7%; in assay [6], 83.7%. In addition, the growth was 107% in assay [7] and 104% in assay [8].

On to `CC(=O)NC1C(O[C@H]2C[C@H]3[C@@H]4CC=C5C[C@@H](O)CC[C@]5(C)[C@H]4CC[C@]3(C)[C@H]2[C@H](C)C(=O)CCC(C)C)OCC(O)C1O` (stereo partly specified), for which the growth is 45.4% in assay [1]; 31.3% in assay [2]; 35.3% in assay [3]; 49.4% in assay [4]; 43.4% in assay [5]; 31.8% in assay [6]. For the same molecule, the growth in assay [7] was 89.5%; in assay [8], 70.1%.

`O=C(c1ccccc1)C1OC1C(=O)c1ccccc1` (stereo unspecified): the growth in assay [1] was -7.04% (active); in assay [2], 92.1%; in assay [3], 1.06% (active); in assay [4], 27.7%; in assay [5], 16.8%; in assay [6], -5.13% (active). The growth was 69.8% in assay [7] and 55.5% in assay [8].

Take `O=C(CCCCCCN1CC(=O)N2[C@@H](c3ccc(Cl)c(Cl)c3)c3[nH]c4ccccc4c3C[C@H]2C1=O)NO`: the growth is 27.9% in assay [1]; 63.7% in assay [2]; 47.3% in assay [3]; 33% in assay [4]; 29% in assay [5]; 23.2% in assay [6]. Further, the growth in assay [7] was 61.9%; in assay [8], 69.8%.

For `O=C(O)c1ccccc1Oc1cc(-c2ccco2)nc(OCCN2CCOCC2)n1`, the growth was 97.2% in assay [1]; 96.6% in assay [2]; 101% in assay [3]; 115% in assay [4]; 102% in assay [5]; 97.9% in assay [6]. The figures for the growth in assay [7] and in assay [8] were 108% and 111%, respectively.

For the molecule `N=c1nc(N2CCCCC2)cc(N)n1O`, the growth was 100% in assay [1]; 106% in assay [2]; 107% in assay [3]; 109% in assay [4]; 84.2% in assay [5]; 106% in assay [6]. Further, the figures for the growth in assay [7] and in assay [8] were 105% and 107%, respectively.

Take `O=C(Cc1ccc([N+](=O)[O-])cc1)Oc1ccccc1`: the growth is 109% in assay [1]; 106% in assay [2]; 122% in assay [3]; 114% in assay [4]; 107% in assay [5]; 114% in assay [6]. The growth in assay [7] was 106%; in assay [8], 118%.

As for `CCCCCCCCCCCCCC`, the growth in assay [1] is 101%; in assay [2] it was 112%; in assay [3], 104%; in assay [4] it was 104%; in assay [5] it was 91.1%; in assay [6], 102%. Besides, the values for the growth in assay [7] and in assay [8] were 97.8% and 115%, respectively.

In the case of `COc1cc(-c2nc(-c3ccc(-c4nc5ccc(F)cc5[nH]4)cc3)no2)cc(OC)c1OC`, the growth is 8.56% (active) in assay [1]; 35.7% in assay [2]; 46.8% in assay [3]; 55.3% in assay [4]; 41.1% in assay [5]; 28.2% in assay [6]. In addition, the figures for the growth in assay [7] and in assay [8] were 81.5% and 11.5%, respectively.

Consider `COc1ccc2nc(-c3ccc(-c4noc(-c5ccc(Cl)cc5)n4)cc3)[nH]c2c1`, for which the growth in assay [1] was 67.3%; in assay [2], 74.8%; in assay [3], 60.2%; in assay [4], 49.6%; in assay [5], 46.4%; in assay [6], 51.3%. Further, the growth in assay [7] was 93.6%; in assay [8] it was 53.3%.

For `O=C(N/N=C/c1ccc([N+](=O)[O-])o1)c1ccc(O)cc1`, the growth was 44.2% in assay [1]; 59.4% in assay [2]; -79.5% (active) in assay [3]; 18.2% in assay [4]; 26.1% in assay [5]; 11.4% in assay [6]. Also, the growth was 62.9% in assay [7] and 33% in assay [8].

Consider `Cc1ccc2c(C)c3c(ccc4ccccc43)c[n+]2c1`, for which the growth in assay [1] is -8.02% (active); in assay [2], 37%; in assay [3], 83.2%; in assay [4], 83.1%; in assay [5], 35.7%; in assay [6] it was 81.7%. For the same molecule, the figures for the growth in assay [7] and in assay [8] were 72.6% and 28.6%, respectively.
